Among the data in PubChem BioAssay (Tox21) are Potency and activation values, retold here.

Where “and” joins values, the source holds several entries; their conditions need not be identical. Identical values can stand only once. More than one record can exist for a structure, and the calls need not agree. Calls of active or inactive are those of the source. Unless noted, calls follow the shape of the dose curve; as a rule, active = well fitted curve in the direction sought with a large enough effect in the repeat runs; inconclusive = weak or mixed curves; inactive = no such curve, though single readings can be large; an effect the other way counts as inactive or inconclusive.

Assay [1] is described as follows: qHTS assay to identify small molecule antagonists of the glucocorticoid receptor (GR) signaling pathway - cell viability counter screen (AID 720693). Also: nearly all actives have a fitted effect of over 55% in size. Also: potency is read from the fitted curve at half-maximal effect.
A short description of assay [2]: qHTS assay for identifying genotoxic compounds that show differential cytotoxicity against isogenic chicken DT40 cell lines with known DNA damage response pathways - wild type cell line (AID 743012). Also: nearly all actives have a fitted effect of over 60% in size. Also: potency is read from the fitted curve at half-maximal effect. In outline: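 300 wt DT40 cells/well; cpd (DMSO) pintool-transferred after ~0.5 h at 37 C/5% CO2; 40 h incubation; CellTiter-Glo added, 30 min RT; luminescence read.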
(In general: In qHTS, concentration-response curves come from the screen itself.)

The nature of assay [3]: qHTS assay for identifying genotoxic compounds that show differential cytotoxicity against isogenic chicken DT40 cell lines with known DNA damage response pathways - Rad54/Ku70 mutant cell line (AID 743015). Also: nearly all actives have a fitted effect of over 60% in size. Also: potency is read from the fitted curve at half-maximal effect.
Assay [4] can be described thus: qHTS assay to identify small molecule antagonists of the androgen receptor (AR) signaling pathway using the MDA cell line - cell viability counter screen (AID 743041; also: nearly all actives have a fitted effect of over 45% in size; also: potency is read from the fitted curve at half-maximal effect). The method, boiled down:
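Compound exposure lasted 16 h at 37C in MDA-kb2 AR-luc cells stimulated with R1881. Protease-based CellTiter-Fluor reagent was applied for the final 30 min and fluorescence measured.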

Assay [5] deals with Estrogen receptor (Homo sapiens) (UniProt P03372). Briefly: qHTS assay to identify small molecule antagonists of the estrogen receptor alpha (ER-alpha) signaling pathway (AID 743069; active = well fitted curve in the direction sought with a large enough effect in the signal ratio in the repeat runs, not every such curve was filed as active; inconclusive = weak or mixed curves, or effect the other way; inactive = no such curve, though single readings can be large or run the other way; the % refers to the signal ratio). In outline:
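In this cell-based reporter format, GripTite HEK293 cells harbouring ER-alpha-UAS-bla were grown overnight with 2% charcoal-stripped FBS, dosed with DMSO-dissolved compounds, then challenged with 17beta-estradiol. After 18 hr at 37C, beta-lactamase activity was detected by FRET fluorescence.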

Assay [6] in a line: qHTS assay to identify small molecule antagonists of the estrogen receptor alpha (ER-alpha) signaling pathway - cell viability counter screen (AID 743074; calls by dose curve; also: nearly all actives have a fitted effect of over 45% in size; also: potency is read from the fitted curve at half-maximal effect).
The target in assay [7] is Estrogen receptor (Homo sapiens) (UniProt P03372). Briefly: qHTS assay to identify small molecule agonists of the estrogen receptor alpha (ER-alpha) signaling pathway (AID 743075; calls by dose curve; also: potency is read from the fitted curve at half-maximal effect). The settings on record: HEK293 ER-alpha-UAS-bla, beta-lactamase FRET ratio, 18 h; activation: at 70.1 µM (top of the series).
Chain of Estrogen receptor (Homo sapiens) (P03372 whole entry, looked up): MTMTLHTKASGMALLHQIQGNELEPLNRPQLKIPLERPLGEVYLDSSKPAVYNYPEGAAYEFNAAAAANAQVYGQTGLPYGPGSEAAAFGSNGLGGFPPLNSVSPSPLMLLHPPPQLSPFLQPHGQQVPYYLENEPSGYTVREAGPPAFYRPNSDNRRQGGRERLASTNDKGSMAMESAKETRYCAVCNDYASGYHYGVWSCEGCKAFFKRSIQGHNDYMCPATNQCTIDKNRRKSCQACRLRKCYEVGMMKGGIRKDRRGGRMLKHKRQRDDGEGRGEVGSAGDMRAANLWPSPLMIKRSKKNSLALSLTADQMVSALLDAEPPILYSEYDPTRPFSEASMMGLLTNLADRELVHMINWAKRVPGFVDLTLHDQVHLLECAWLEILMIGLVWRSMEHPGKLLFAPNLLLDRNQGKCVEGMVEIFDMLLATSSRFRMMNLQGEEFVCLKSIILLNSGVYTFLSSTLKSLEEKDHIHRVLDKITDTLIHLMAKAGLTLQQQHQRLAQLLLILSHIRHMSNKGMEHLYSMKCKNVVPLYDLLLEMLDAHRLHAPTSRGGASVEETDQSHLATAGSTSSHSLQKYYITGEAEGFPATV
Assay [8] shares this target. Briefly: qHTS assay to identify small molecule agonists of the estrogen receptor alpha (ER-alpha) signaling pathway using the BG1 cell line (AID 743079). Also: nearly all actives have a fitted effect of over 20% in size. Also: potency is read from the fitted curve at half-maximal effect. The note with it: BG1Luc4E2 cells, ERE-luciferase agonist, 22 h.
A short description of assay [9]: qHTS assay to identify small molecule antagonists of the estrogen receptor alpha (ER-alpha) signaling pathway using the BG1 cell line (AID 743080; calls by dose curve;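 also: BG1 cells stimulated with 17beta-estradiol alongside compound; nearly all actives have a fitted effect of over 25% in size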). The method, boiled down: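 Quantitative HTS on the Tox21 10K library: BG1 cells with endogenous ER-alpha and ERE-luciferase reporter, 17beta-estradiol stimulation, 21.5 h compound exposure, luminescence endpoint with parallel fluorescence cytotoxicity counter-read.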

Assay [10] can be described thus: qHTS assay to identify small molecule antagonists of the estrogen receptor alpha (ER-alpha) signaling pathway using the BG1 cell line - cell viability counter screen (AID 743081).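 Also: compound given together with 17beta-estradiol as the ER stimulus; nearly all actives have a fitted effect of over 45% in size.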 Also: potency is read from the fitted curve at half-maximal effect.
The target in the next assay is Aromatase (Homo sapiens) (UniProt P11511). Briefly: qHTS assay to identify aromatase inhibitors (AID 743083). Also: nearly all actives have a fitted effect of over 55% in size. Also: potency is read from the fitted curve at half-maximal effect.
Chain of Aromatase (Homo sapiens) (P11511 whole entry, looked up): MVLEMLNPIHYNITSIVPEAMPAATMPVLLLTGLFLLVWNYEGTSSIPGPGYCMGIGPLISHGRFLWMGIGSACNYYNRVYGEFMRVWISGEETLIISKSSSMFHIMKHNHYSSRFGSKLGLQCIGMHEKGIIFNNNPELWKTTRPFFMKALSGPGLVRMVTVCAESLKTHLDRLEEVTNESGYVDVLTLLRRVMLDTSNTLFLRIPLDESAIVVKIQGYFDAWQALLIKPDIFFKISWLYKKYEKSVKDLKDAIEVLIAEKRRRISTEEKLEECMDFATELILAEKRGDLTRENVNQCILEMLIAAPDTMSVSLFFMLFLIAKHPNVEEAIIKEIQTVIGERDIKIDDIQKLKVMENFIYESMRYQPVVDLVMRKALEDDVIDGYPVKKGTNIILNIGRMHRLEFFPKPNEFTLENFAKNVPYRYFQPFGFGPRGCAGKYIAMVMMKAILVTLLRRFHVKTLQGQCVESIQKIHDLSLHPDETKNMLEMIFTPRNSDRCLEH
Assay [11] is described as follows: qHTS assay to identify small molecule antagonists of the thyroid receptor (TR) signaling pathway - cell viability counter screen (AID 743064). Also: nearly all actives have a fitted effect of over 50% in size. Also: potency is read from the fitted curve at half-maximal effect. In outline: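 Compounds were tested on GH3.TRE-Luc cells in the presence of T3 at 1 nM final. Following 23.5 h at 37 °C, cell viability was quantified by CellTiter-Fluor.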
A short description of assay [12]: qHTS assay to identify small molecule antagonists of the thyroid receptor (TR) signaling pathway (AID 743065). Also: nearly all actives have a fitted effect of over 55% in size. Also: potency is read from the fitted curve at half-maximal effect. The method, boiled down:
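GH3.TRE-Luc rat pituitary cells (two TREs driving luciferase) were dosed with compound, then stimulated with 1 nM T3 (final) for 23.5 h at 37 C. ONE-Glo luminescence was the read-out, with CellTiter-Fluor fluorescence as the cytotoxicity counter-screen.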

Assay [13] concerns thyroid hormone receptor (rat, GH3 cells). Briefly: qHTS assay to identify small molecule agonists of the thyroid receptor (TR) signaling pathway (AID 743066; calls by dose curve).
For assay [14], the target named is Androgen receptor (Homo sapiens) (UniProt P10275). Briefly: qHTS assay to identify small molecule agonists of the androgen receptor (AR) signaling pathway using the MDA cell line (AID 743040; also: nearly all actives have a fitted effect of over 20% in size). The method, boiled down:
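Testing was done with the MDA-kb2 AR-luc line, a human breast carcinoma stably transfected with MMTV-luciferase containing AR and GR response elements. Cells were exposed 16 h at 37C before ONE-Glo luminescence detection.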

For assay [15] the target is unchanged. Briefly: qHTS assay to identify small molecule antagonists of the androgen receptor (AR) signaling pathway using the MDA cell line (AID 743042; also: nearly all actives have a fitted effect of over 55% in size; also: potency is read from the fitted curve at half-maximal effect). In outline: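 MDA-kb2 breast carcinoma cells carrying MMTV-luciferase (AR/GR responsive) were co-treated with compounds and the agonist R1881 for 16 h at 37C. Inhibition read as ONE-Glo luminescence; CellTiter-Fluor fluorescence measured in parallel for cytotoxicity.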

Assay [16] in a line: qHTS assay for identifying genotoxic compounds that show differential cytotoxicity against isogenic chicken DT40 cell lines with known DNA damage response pathways - Rev3 mutant cell line (AID 743014). Also: nearly all actives have a fitted effect of over 55% in size. Also: potency is read from the fitted curve at half-maximal effect.
Assay [17] is described as follows: qHTS assay to identify small molecule antagonists of the androgen receptor (AR) signaling pathway - cell viability counter screen (AID 743033; also: nearly all actives have a fitted effect of over 45% in size; also: potency is read from the fitted curve at half-maximal effect).
Assay [18] addresses Androgen receptor (Homo sapiens) (UniProt P10275). Briefly: qHTS assay to identify small molecule antagonists of the androgen receptor (AR) signaling pathway (AID 743035; active = well fitted inhibition curve with a large enough effect in the signal ratio in the repeat runs, not every such curve was filed as active; inconclusive = weak or mixed curves, or effect the other way; inactive = no such curve, though single readings can be large or run the other way; the % refers to the signal ratio). The method, boiled down:
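In this cell-based reporter screen, compounds were tested in concentration series against R1881-activated HEK293 cells expressing beta-lactamase under UAS control; after 16 h at 37C, FRET substrate was added and fluorescence read 2 h later.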

Assay [19] shares this target. Briefly: qHTS assay to identify small molecule agonists of the androgen receptor (AR) signaling pathway (AID 743036; active = well fitted activation curve with a large enough effect in the signal ratio in the repeat runs, with a control signal flat, not every such curve was filed as active; inconclusive = weak or mixed curves, or effect the other way; inactive = no such curve, though single readings can be large or run the other way; the % refers to the signal ratio). In outline: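 Beta-lactamase under UAS control, stably integrated in HEK293 GripTite cells, reports receptor activation. After 16 h compound treatment, cells received FRET substrate for 2 h at room temperature before fluorescence reading.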
% is scaled to controls: 0 for no effect and ±100 for the full control effect.

Chain of Androgen receptor (Homo sapiens) (P10275 whole entry, looked up): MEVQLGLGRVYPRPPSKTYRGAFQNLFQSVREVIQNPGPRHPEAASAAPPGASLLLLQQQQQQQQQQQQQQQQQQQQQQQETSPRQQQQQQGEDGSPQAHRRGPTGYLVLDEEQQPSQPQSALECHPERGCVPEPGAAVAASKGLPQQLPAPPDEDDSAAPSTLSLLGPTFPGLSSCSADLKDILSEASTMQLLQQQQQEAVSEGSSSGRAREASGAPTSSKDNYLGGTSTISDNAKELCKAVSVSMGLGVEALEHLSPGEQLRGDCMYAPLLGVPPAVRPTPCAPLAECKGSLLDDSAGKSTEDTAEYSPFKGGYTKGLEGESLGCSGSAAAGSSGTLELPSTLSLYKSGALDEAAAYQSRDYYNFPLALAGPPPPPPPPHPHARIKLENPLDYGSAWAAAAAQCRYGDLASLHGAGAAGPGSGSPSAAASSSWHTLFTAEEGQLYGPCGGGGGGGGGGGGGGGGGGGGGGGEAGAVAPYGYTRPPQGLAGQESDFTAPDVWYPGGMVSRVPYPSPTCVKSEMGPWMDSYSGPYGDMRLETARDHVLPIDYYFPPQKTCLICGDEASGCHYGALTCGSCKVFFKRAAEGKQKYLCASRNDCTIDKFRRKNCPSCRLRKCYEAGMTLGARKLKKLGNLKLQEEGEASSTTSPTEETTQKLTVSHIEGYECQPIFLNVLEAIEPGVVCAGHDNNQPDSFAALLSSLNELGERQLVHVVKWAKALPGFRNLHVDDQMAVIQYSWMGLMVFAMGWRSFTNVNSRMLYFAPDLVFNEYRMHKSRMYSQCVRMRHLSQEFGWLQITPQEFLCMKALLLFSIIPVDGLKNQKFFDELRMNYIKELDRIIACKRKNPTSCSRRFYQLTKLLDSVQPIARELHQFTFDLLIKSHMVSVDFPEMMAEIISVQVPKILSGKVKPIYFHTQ

Consider `Cc1onc(-c2ccccc2Cl)c1C(=O)N[C@@H]1C(=O)N2[C@@H]1SC(C)(C)[C@@H]2C(=O)O`, for which the Potency entry in assay [1], in assay [2], in assay [3], in assay [4], in assay [5] and in [6] was “inactive” throughout. The Potency entry (in [7]; in assay [9]; in [10]; with Aromatase (Homo sapiens)) was “inactive” in each case. The activation in assay [8] (at 32.5 µM (top of the series)) is -4.31% (inactive).
`NC(=O)NS(=O)(=O)c1ccc(N)cc1`: the Potency entry in assay [1], in assay [2], in assay [3], in [4], in assay [11] and in assay [12] was “inactive” each time. The Potency entry (in assay [13]; in assay [5]; in assay [6]; in [7]; with Aromatase (Homo sapiens)) was “inactive” throughout.
Regarding `COc1ccc(C(=O)/C(Br)=C\C(=O)O)cc1`, the Potency entry in assay [1], in assay [14], in [13], in assay [6], in assay [7] and in [10] was “inactive” in each case. Moreover, the Potency entry was “inactive and 3.86 µM (active)” in assay [2]; 6.11 µM (active) in assay [3]; 23.7 µM (active) and 30.6 µM (active) in assay [15]; 21.7 µM (active) in assay [11]; 48.6 µM (active) in the assay with Aromatase (Homo sapiens). For the same compound, the activation in assay [8] (at 70.3 µM (top of the series)) was 0.472% (inactive).
Consider `CC(NN)c1ccccc1` (stereo not drawn), for which the Potency entry in [1], in assay [16], in assay [3], in assay [17], in assay [4] and in assay [6] was “inactive” in each case. Also, the Potency entry (in assay [9]; in assay [10]; in the assay with Aromatase (Homo sapiens)) was “inactive” throughout.
In the case of `CNCc1cc(F)ccc1Oc1ccc(Cl)c(Cl)c1`, the Potency entry in assay [1], in assay [6], in assay [7] and in assay [10] was “inactive” in each case. Further, the Potency in assay [2] is 13.7 µM (active); in assay [3] it was 13.7 µM (active); in [11], 30.6 µM (active); in assay [12], 30.6 µM (active).
As to `CS(=O)(=O)CCNCc1ccc(-c2ccc3ncnc(Nc4ccc(OCc5cccc(F)c5)c(Cl)c4)c3c2)o1`, the Potency result in assay [1], in assay [16], in assay [3], in assay [17], in assay [18] and in assay [14] was “inactive” throughout. Also, the Potency result in [4], in [15], in assay [11], in assay [12], in assay [13] and in assay [5] was “inactive” in each case. In addition, the Potency entry (in [7]; in [9]; in [10]; in the assay with Aromatase (Homo sapiens)) was “inactive” each time.
As for `CCCCCCCCCCCCCCCS(=O)(=O)Oc1ccccc1`, the Potency result in assay [1], in [16], in assay [3], in assay [17], in assay [4] and in assay [11] was “inactive” in each case. Also, the Potency entry in [12], in [13], in [5], in assay [6], in [7] and in assay [10] was “inactive” each time. The Potency entry with Aromatase (Homo sapiens) was “inactive”. Further, the activation in [8] (at 70.3 µM (top of the series)) was -9.91% (inactive).
`S=c1[nH]c2ccccc2s1`: the Potency entry in assay [1], in assay [17], in [4], in assay [11], in assay [12] and in [13] was “inactive” each time. For the same compound, the Potency entry with Aromatase (Homo sapiens) was “inactive”. The Potency in assay [16] is 29.8 µM (active) and 66.6 µM (active); in assay [3] it was 29.8 µM (active) and 64 µM (active); in assay [6] it was “inactive and 6.16 µM (active)”.
On to `CCOc1ccc2nc3cc(N)ccc3c(N)c2c1`, for which the Potency entry in assay [1], in assay [17], in [4], in assay [13], in assay [5] and in [6] was “inactive” in each case. For the same compound, the Potency in assay [16] and in [3] was 26.6 µM (active) each time. The activation in assay [8] (at 70.3 µM (top of the series)) was -22.3% (inactive).
`CCCCCCCCOC(=O)c1ccc(O)cc1`: the Potency entry in [1], in assay [17], in assay [4], in assay [13], in assay [6] and in assay [9] was “inactive” throughout. Also, the Potency result in [10] is “inactive”. For the same compound, the Potency in assay [16] was 60.9 µM (active); in assay [3], 60.9 µM (active); in assay [11] it was 61.1 µM (active); in assay [7], 61.4 µM [inconclusive] (active) and 43.7 µM [activator] (active); in [8], 7.67 µM (active) and 17.2 µM (active); with Aromatase (Homo sapiens), 21.6 µM (active) and 54.5 µM (active).
As to `O=C(O)c1ccc(Cl)c(Cl)c1`, the Potency result in assay [1], in assay [16], in assay [3], in [17], in [18] and in assay [19] was “inactive” throughout. Moreover, the Potency entry in [14], in assay [4], in [11], in assay [12], in [13] and in assay [6] was “inactive” each time. In addition, the Potency result (in assay [7]; in [10]; with Aromatase (Homo sapiens)) was “inactive” in each case. Moreover, the activation in [8] (at 70.3 µM (top of the series)) is -5.68% (inactive).
Regarding `Nc1ccc(N)c2ccccc12`, the Potency in assay [1] was 21.8 µM (active); in [2], 15.3 µM (active); in assay [17], 12.3 µM (active); in [4], 43.2 µM (active); in assay [15], 17.2 µM (active); in [11], 30.6 µM (active). The Potency in [12] was 48.5 µM (active); in assay [6], 21.8 µM (active); in assay [10], 5.44 µM (active). Besides, the Potency entry in assay [19], in assay [14], in assay [13] and in assay [7] was “inactive” in each case.
Take `NNc1nc(-c2ccccc2)cs1`: the Potency entry in [1], in assay [16], in [3], in assay [17], in [4] and in assay [13] was “inactive” throughout. Besides, the Potency entry (in [6]; in assay [7]; in assay [9]; in the assay with Aromatase (Homo sapiens)) was “inactive” each time. Moreover, the Potency in assay [11] is 31.5 µM (active); in [12], 14.1 µM (active). Further, the activation in [8] (at 95 µM (top of the series)) was 7.73% (inactive).
Consider `C[n+]1ccn(Cc2ccccc2)c1`, for which the Potency result in assay [1], in assay [2], in [4], in assay [11], in assay [12] and in assay [13] was “inactive” in each case. Besides, the Potency result (in assay [5]; in [7]; in [10]; in the assay with Aromatase (Homo sapiens)) was “inactive” in each case.
Turning to `Clc1ccc2cc3ccccc3cc2c1`, the Potency entry in [1], in assay [2], in assay [17], in [19], in [14] and in assay [4] was “inactive” each time. Further, the Potency entry in assay [15], in assay [11], in assay [12], in [13], in assay [5] and in [6] was “inactive” throughout. Besides, the Potency entry (in assay [10]; in the assay with Aromatase (Homo sapiens)) was “inactive” each time.
For `CC1=NC(C)OC1C` (stereo not drawn), the Potency entry in assay [1], in assay [16], in assay [3], in [17], in [14] and in assay [4] was “inactive” throughout. The Potency result in [11], in assay [12], in [13], in assay [6], in assay [7] and in assay [9] was “inactive” each time. The Potency entry (in assay [10]; in the assay with Aromatase (Homo sapiens)) was “inactive” each time.
